According to PubChem BioAssay (NCI):
About 83,000 compounds went through this panel and 20% of them were active in at least one assay; those are over-represented in the sample as a whole.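 Method: cells in 96-well plates; compound added at one concentration; 48 h incubation; percent growth measured; values under 10 scored active.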 Values without a mark were called inactive. Active and inactive are the calls of the source.

Assays:
Assay in all cases: NCI-60 one-dose screen, 48 h (100 = growth as untreated, 0 = no growth, -100 = all killed)
Conditions in all cases: 10 µM unless noted
BT-549 breast = test system: BT-549 breast
MDA-MB-435 melanoma = test system: MDA-MB-435 melanoma
SW-620 colon = test system: SW-620 colon
MCF7 breast = test system: MCF7 breast
HCT-116 colon = test system: HCT-116 colon
HCC-2998 colon = test system: HCC-2998 colon
KM12 colon = test system: KM12 colon

Structure (SMILES) | growth (BT-549 breast) | growth (MDA-MB-435 melanoma) | growth (SW-620 colon) | growth (MCF7 breast) | growth (HCT-116 colon) | growth (HCC-2998 colon) | growth (KM12 colon)
CCC[S@](=O)c1ccc2nc(NC(=O)OC)[nH]c2c1 | 97.3% | 101% | 93.4% | 92% | 84.4% | 105% | 103%
COc1cc(-c2cn(-c3ccc(Cl)c(Cl)c3)c(=O)[nH]2)cc(OC)c1OC | 102% | 96.4% | 109% | 87.7% | 78.7% | 99.9% | 90.8%
CCOC(=O)/C=C1\SC(=Nc2ccc(C#N)cc2)N(CCN2C(=O)/C(=C/C(=O)OCC)SC2=Nc2ccc(C#N)cc2)C1=O | 32.5% | 72.6% | 9.61% (active) | 24.4% | 4.59% (active) | 20.6% | 23.2%
NC(=O)c1ccc2nc3c(n2c1)C(=O)C(=O)c1ccccc1-3 | -94.3% (active) | -91.4% (active) | -50.4% (active) | -55.5% (active) | -79.4% (active) | -84.5% (active) | -50.1% (active)
O=c1[nH]nc(-c2ccccc2)c2sc(NC(=S)Nc3ccc(Cl)cc3)nc12 | 92.6% | 103% | 98.1% | 74.9% | 87.8% | 107% | 90%
O=C(N/N=C/C[C@@H]1[C@@H](/C=C/[C@@H](O)COc2cccc(Cl)c2)[C@H](O)C[C@@H]1O)c1ccncc1 | 95.3% | 99.8% | 94.2% | 99.1% | 92.7% | 104% | 105%
COc1cc2cc(c1Cl)N(C)C(=O)C[C@H](OC(=O)[C@H](C)N(C)C(=O)CCS)C[C@]1(C)O[C@H]1[C@H](C)[C@@H]1C[C@@](O)(NC(=O)O1)[C@H](OC)/C=C/C=C(\C)C2 | 21.9% | -16.4% (active) | 18.5% | 11.4% | 2.39% (active) | 8.58% (active) | 16.1%
COc1cc(NC(=O)c2cc(O)c(C/C=C(\C)CCC=C(C)C)c(O)c2)cc2c1O[C@]1(C)CC[C@@H](O)C(C)(C)[C@H]1C2 | 0.27% (active) | 10.2% | 9.02% (active) | 8.42% (active) | 10.8% | 16.4% | 7.44% (active)
N#Cc1c(NC(=O)c2cccs2)[n+]([O-])c2cc(C(F)(F)F)ccc2[n+]1[O-] | 93.9% | 106% | 89% | 98.7% | 95.2% | 99.2% | 108%
COc1ccc(C(=S)c2cc(OC)c(OC)c(OC)c2)cc1OC(=O)CCl | 12.1% | -8.11% (active) | 29.5% | 15% | 9.73% (active) | 31.2% | 13.9%
COC(=O)/C=C1\SC(=Nc2ccc(F)cc2)N(CCc2c[nH]c3ccccc23)C1=O | 88.4% | 114% | 106% | 74.9% | 87.8% | 102% | 100%
COc1cc(C(=O)N2CCN(c3ccccc3OC)CC2)c(NC(=O)c2cnccn2)cc1OCc1ccccc1 | 97.6% | 95.1% | 101% | 109% | 87.8% | 87.3% | 90.7%
O=C1CS/C(=N/c2nnc(-c3ccc(O)cc3)s2)N1 | 100% | 103% | 107% | 89.3% | 99.8% | 102% | 100%
O=C1C(=O)c2c(nc3ccc(C(F)(F)F)cn23)-c2ccccc21 | -85.2% (active) | -84.4% (active) | -60.4% (active) | -55.5% (active) | -74.9% (active) | -90.4% (active) | -61.7% (active)
CCN1CCN(Cc2ccc(NC(=O)c3cccc(C#Cc4cccc5[nH]nc(N)c45)c3)cc2C(F)(F)F)CC1 | 3.52% (active) | -91.2% (active) | -76% (active) | -77.8% (active) | -96.5% (active) | -87.4% (active) | -75% (active)
O=C(Nc1cc(Nc2ncccc2-c2ncnc3nc[nH]c23)ccc1F)c1cc(C(F)(F)F)cc(C(F)(F)F)c1 | -25.2% (active) | 6.76% (active) | 13.1% | -2.67% (active) | -43% (active) | -83.4% (active) | -55.9% (active)

Structure (SMILES) | growth (BT-549 breast) | growth (MDA-MB-435 melanoma) | growth (SW-620 colon) | growth (MCF7 breast) | growth (HCT-116 colon) | growth (HCC-2998 colon) | growth (KM12 colon)
Cc1nc(C)c(C)nc1C | 110% | 108% | 103% | 101% | 98.4% | 95.6% | 105%
O=C(C[n+]1cccc2cc(Cl)ccc21)c1ccc2c(c1)CCCC2 | 22.2% | 10.8% | 35.6% | 4.57% (active) | 7.99% (active) | 27.7% | 14.7%
N#CC1C(c2ccc(Cl)cc2)=Nc2c(c(-c3ccccc3)nn2-c2ccccc2)C12C(=O)Nc1ccc(Cl)cc12 (configuration not stated) | 50% | 34.5% | 42.1% | 28.4% | 26.2% | 55.2% | 26.1%
Cc1nccc2c3ccc(OCc4cn(-c5ccc(Br)cc5)nn4)cc3n(CC(C)C)c12 | 54.4% | 61.3% | 48% | 31.2% | 23% | 70.3% | 44.8%
CCCn1c2cc(OCc3cn(-c4ccc(Cl)cc4)nn3)ccc2c2ccnc(C)c21 | 87.2% | 101% | 74.8% | 73.3% | 41.6% | 92.7% | 74.1%
NS(=O)(=O)c1ccc(N2Cc3cc(Cl)ccc3OC3=C2C(=O)N(CC2CCCCC2)C3=O)cc1 | -76.4% (active) | -73.9% (active) | -77.5% (active) | -71.5% (active) | -85.6% (active) | -72.9% (active) | 4.52% (active)
O=[N+]([O-])c1ccc(Oc2ccc(-c3ccccc3)cc2)cc1 | 79.6% | 101% | 99% | 84.4% | 73.4% | 92.2% | 89.5%
CNC(=O)c1cc(Oc2ccc3c(c2)sc2nc(-c4ccc(NC(C)=O)cc4)cn23)ccn1 | 38.3% | 3.75% (active) | 57.2% | 55% | 48.9% | 78.1% | 43.3%
COC(=O)c1cc2c3c(cc(O)c2[nH]1)N(C(=O)C1Cc2cc(OC)c(OC)c(OC)c2N1)CC3CCl (configuration not stated) | -84.6% (active) | -14% (active) | -10.8% (active) | -5.51% (active) | -63.3% (active) | -73.2% (active) | -29.4% (active)
N#Cc1ccc(N2Cc3cc(Cl)ccc3OC3=C2C(=O)N(Cc2ccc(F)cc2)C3=O)cc1 | -63.3% (active) | -48.8% (active) | -81% (active) | -19.5% (active) | -90.4% (active) | 42.2% | 52.6%
C#C[C@@]1(O)[C@@H](CO)O[C@@H](n2cc(-c3ccco3)c3c(N)ncnc32)[C@@H]1O | 58.5% | 66.4% | 63.5% | 13.9% | 68% | 56.4% | 18.2%
NC(N)=NC(N)=Nc1cc2ccccc2c2ccccc12 | 36.1% | 68.9% | 22.9% | 2.2% (active) | -44.5% (active) | 26.2% | 47%
CCOC(=O)NCCc1nc2c([nH]1)c(=O)n(C)c(=O)n2C | 97.6% | 101% | 103% | 95.4% | 92.7% | 99.7% | 101%
COc1ccc2nc(-c3ccc(OC)c(OC)c3)cc(-c3nnc(SCC(=O)Nc4ccc(C(C)=O)cc4)o3)c2c1 | 102% | 103% | 103% | 94.9% | 89.7% | 111% | 102%
O=Cc1[nH]c(Sc2ccccc2)c2ccccc12 | 53.4% | 81.7% | 81.1% | 72.2% | 60.6% | 109% | 81.2%
